This is part of a sample that, as a whole, favours compounds with a hit. Of some 79,000 tested, about 15% had one in any assay. The source made the active and inactive calls. Rule as the data show it: active = growth inhibition above about 70%; inactive = the rest.
How the values were obtained:
[1] = NCI Yeast Anticancer Drug Screen. Data for the rad52 strain (AID 147);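 also: 0% = growth of vehicle-treated control cultures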; conditions: S. cerevisiae rad52 mutant growth inhibition, stronger effect = higher value
Procedure, shortened: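 Here a repair-compromised yeast strain receives each compound; its growth is then quantified and normalised to vehicle-only controls.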

[2] = NCI Yeast Anticancer Drug Screen. Data for the rad50EPP+ strain (AID 151);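 also: 0% = growth of vehicle-treated control cultures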; conditions: S. cerevisiae rad50 mutant strain, stronger effect = higher value
Procedure, shortened: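 Read-out is yeast growth inhibition relative to vehicle; cells used were the rad50EPP+ strain.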

[3] = NCI Yeast Anticancer Drug Screen. Data for the mgt1 strain (AID 153); conditions: S. cerevisiae mgt1 mutant growth inhibition, stronger effect = higher value
Procedure, shortened: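 Measured: inhibition of mgt1 yeast growth by compound, normalized to vehicle-treated cultures.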

[4] = NCI Yeast Anticancer Drug Screen. Data for the rad50 strain (AID 155);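 also: 0% = growth of vehicle-only cultures of the same strain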; conditions: S. cerevisiae rad50 strain growth inhibition, stronger effect = higher value
Procedure, shortened: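 DNA repair mutant yeast, compound exposure, growth read-out; inhibition is taken relative to vehicle.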

[5] = NCI Yeast Anticancer Drug Screen. Data for the mec2-1 strain (AID 157); conditions: S. cerevisiae mec2-1 strain, stronger effect = higher value
Procedure, shortened: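 Using mec2-1 yeast: add compound, measure growth, express inhibition versus vehicle-treated cultures.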

[6] = NCI Yeast Anticancer Drug Screen. Data for the rad14 strain (AID 159);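 also: 0% = growth of vehicle-treated control cultures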; conditions: S. cerevisiae rad14 strain growth inhibition, stronger effect = higher value
Procedure, shortened: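 DNA repair-defective yeast, compound-exposed; % growth inhibition derived by comparison with vehicle-treated controls.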

[7] = NCI Yeast Anticancer Drug Screen. Data for the sgs1 mgt1 strain (AID 161);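 also: 0% = growth of cultures given vehicle only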; conditions: S. cerevisiae sgs1 mgt1 strain, stronger effect = higher value
Procedure, shortened: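 Growth of a repair-deficient yeast mutant was monitored after compound treatment and expressed as inhibition relative to vehicle-treated cultures.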

[8] = NCI Yeast Anticancer Drug Screen. Data for the CLN2oe strain (AID 163);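 also: 0% = growth of vehicle-only control cultures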; conditions: S. cerevisiae CLN2oe strain, stronger effect = higher value
Procedure, shortened: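 Whole-cell yeast growth assay. A strain engineered for altered cell-cycle control received compound, and inhibition relative to vehicle-treated cultures was recorded.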

[9] = NCI Yeast Anticancer Drug Screen. Data for the cln2 rad14 strain (AID 165);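 also: 0% = growth equal to vehicle treated cultures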; conditions: S. cerevisiae cln2 rad14 strain, stronger effect = higher value
Procedure, shortened: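 Yeast strain cln2 rad14, bearing defects in cell cycle control and DNA repair, serves as the test system; values reflect growth inhibition compared with vehicle.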

[10] = NCI Yeast Anticancer Drug Screen. Data for the bub3 strain (AID 167); conditions: S. cerevisiae bub3 mutant strain, stronger effect = higher value
Procedure, shortened: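 In this screen, a yeast mutant lacking normal mitotic checkpoint function is challenged with compound. Relative growth versus vehicle gives the inhibition value.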

[11] = NCI Yeast Anticancer Drug Screen. Data for the wt2 strain (AID 169);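 also: 0% = growth of vehicle-treated yeast cultures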; conditions: S. cerevisiae wt2 strain growth inhibition, stronger effect = higher value
Procedure, shortened: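 Treated yeast vs. vehicle-treated yeast: growth inhibition determined.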

[12] = NCI Yeast Anticancer Drug Screen. Data for the mlh1 strain (AID 171);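 also: 0% = growth of vehicle-treated control cultures of the same strain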; conditions: S. cerevisiae mlh1 strain growth inhibition, stronger effect = higher value
Procedure, shortened: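 A yeast strain with a defined genetic lesion serves as the test organism. Cultures receive compound or vehicle, and growth is measured.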

[13] = NCI Yeast Anticancer Drug Screen. Data for the sgs1 strain (AID 173);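 also: 0% = growth of vehicle-only control cultures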; conditions: S. cerevisiae sgs1 mutant, stronger effect = higher value
Procedure, shortened: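 A genetically defined yeast mutant is incubated with the test compound, and its growth is compared to that of the same strain given vehicle.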

[14] = NCI Yeast Anticancer Drug Screen. Data for the mlh1 rad18 strain (AID 175); conditions: S. cerevisiae mlh1 rad18 strain growth inhibition, stronger effect = higher value
Procedure, shortened: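 Steps: expose repair-defective yeast to compound; measure growth; express inhibition against vehicle-treated controls.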

[15] = NCI Yeast Anticancer Drug Screen. Data for the rad18 strain (AID 177); conditions: S. cerevisiae rad18 mutant growth inhibition, stronger effect = higher value
Procedure, shortened: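 Measured value is growth inhibition of a yeast strain bearing a DNA repair alteration, referenced to vehicle-treated cells.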

[16] = at 5.0 µM (retest, dose inferred, filed as 0.5)
[17] = at 50.0 µM (retest, dose inferred, filed as 5.0)

Measured: growth inhibition

COc1ccc(N=CN(C)C)c(C)c1
active: [1]; at 33.0 µM 83% | [1]; at 100.0 µM 94% | [2]; at 100.0 µM 71% | [3]; at 33.0 µM 93% | [3]; at 100.0 µM 95% | [4]; at 33.0 µM 86% | [4]; [17] 78% | [4]; at 50.0 µM 91.5% | [4]; at 100.0 µM 95% | [5]; at 33.0 µM 85% | [5]; [17] 76% | [5]; at 50.0 µM 94% | [5]; at 100.0 µM 96% | [6]; at 33.0 µM 92% | [6]; at 100.0 µM 95% | [7]; [17] 97% | [7]; at 50.0 µM 93.5% | [8]; at 33.0 µM 84% | [8]; at 100.0 µM 93% | [9]; [17] 96% | [9]; at 50.0 µM 92% | [10]; at 33.0 µM 88% | [10]; [17] 95% | [10]; at 50.0 µM 91.9% | [10]; at 100.0 µM 94% | [11]; at 33.0 µM 87% | [11]; at 100.0 µM 96% | [12]; at 33.0 µM 93% | [12]; at 100.0 µM 96% | [13]; at 33.0 µM 89% | [13]; at 100.0 µM 95% | [14]; [17] 72% | [15]; at 33.0 µM 89% | [15]; at 100.0 µM 93%
inactive: [1]; at 1.2 µM -24% | [1]; at 3.7 µM -26% | [1]; at 11.0 µM 0% | [2]; at 1.2 µM -9% | [2]; at 3.7 µM -62% | [2]; at 11.0 µM -62% | [2]; at 33.0 µM -34% | [3]; at 1.2 µM -40% | [3]; at 3.7 µM -51% | [3]; at 11.0 µM -43% | [4]; at 1.2 µM -1% | [4]; at 3.7 µM 1% | [4]; [16] 50% | [4]; at 11.0 µM -19% | [5]; at 1.2 µM -44% | [5]; at 3.7 µM -70% | [5]; [16] 46% | [5]; at 11.0 µM -43% | [6]; at 1.2 µM -63% | [6]; at 3.7 µM -54% | [6]; at 11.0 µM -43% | [7]; [16] -4% | [8]; at 1.2 µM -28% | [8]; at 3.7 µM -34% | [8]; at 11.0 µM -10% | [9]; [16] 63% | [10]; at 1.2 µM -30% | [10]; at 3.7 µM -9% | [10]; [16] 44% | [10]; at 11.0 µM -28% | [11]; at 1.2 µM -26% | [11]; at 3.7 µM -39% | [11]; at 11.0 µM -27% | [12]; at 1.2 µM -37% | [12]; at 3.7 µM -3% | [12]; at 11.0 µM -16% | [13]; at 1.2 µM -45% | [13]; at 3.7 µM -40% | [13]; at 11.0 µM -59% | [14]; [16] 44% | [14]; at 50.0 µM 48.4% | [15]; at 1.2 µM -50% | [15]; at 3.7 µM -55% | [15]; at 11.0 µM -8%

Clc1ccc2c(c1)N(CCCN1CCCC13CCCCC3)c1ccccc1S2
inactive: [1]; at 1.2 µM 1% | [1]; at 3.7 µM 3% | [1]; at 11.0 µM 2% | [1]; at 33.0 µM 1% | [1]; at 100.0 µM -7% | [2]; at 1.2 µM 0% | [2]; at 3.7 µM 3% | [2]; at 11.0 µM -2% | [2]; at 33.0 µM -3% | [2]; at 100.0 µM -7% | [3]; at 1.2 µM 2% | [3]; at 3.7 µM -1% | [3]; at 11.0 µM 3% | [3]; at 33.0 µM -2% | [3]; at 100.0 µM -2% | [4]; at 1.2 µM 4% | [4]; at 3.7 µM 10% | [4]; [16] 3% | [4]; at 11.0 µM 4% | [4]; at 33.0 µM 4% | [4]; [17] 61% | [4]; at 50.0 µM -2.15% | [4]; at 100.0 µM 2% | [5]; at 1.2 µM -3% | [5]; at 3.7 µM 3% | [5]; [16] -3% | [5]; at 11.0 µM 2% | [5]; at 33.0 µM 0% | [5]; [17] 20% | [5]; at 50.0 µM 39.8% | [5]; at 100.0 µM -8% | [6]; at 1.2 µM -2% | [6]; at 3.7 µM -7% | [6]; at 11.0 µM -2% | [6]; at 33.0 µM 0% | [6]; at 100.0 µM 4% | [7]; [16] -11% | [7]; [17] 43% | [7]; at 50.0 µM -25.4% | [8]; at 1.2 µM 2% | [8]; at 3.7 µM 4% | [8]; at 11.0 µM 4% | [8]; at 33.0 µM 3% | [8]; at 100.0 µM 2% | [9]; [16] -21% | [9]; [17] -5% | [10]; at 1.2 µM 4% | [10]; at 3.7 µM -13% | [10]; [16] -5% | [10]; at 11.0 µM 1% | [10]; at 33.0 µM 2% | [10]; [17] 15% | [10]; at 50.0 µM -0.55% | [10]; at 100.0 µM 7% | [11]; at 1.2 µM 1% | [11]; at 3.7 µM 2% | [11]; at 11.0 µM 0% | [11]; at 33.0 µM -2% | [11]; at 100.0 µM -2% | [12]; at 1.2 µM 0% | [12]; at 3.7 µM 2% | [12]; at 11.0 µM -4% | [12]; at 33.0 µM -15% | [12]; at 100.0 µM 8% | [13]; at 1.2 µM -2% | [13]; at 3.7 µM -3% | [13]; at 11.0 µM -6% | [13]; at 33.0 µM -7% | [13]; at 100.0 µM -6% | [14]; [16] -6% | [14]; at 50.0 µM 10.1% | [15]; at 1.2 µM -1% | [15]; at 3.7 µM -1% | [15]; at 11.0 µM -9% | [15]; at 33.0 µM -22% | [15]; at 100.0 µM -33%
active: [9]; at 50.0 µM 84% | [14]; [17] 95%
